Measurements as given in PubChem BioAssay (Tox21).
Where “and” joins values, the source holds several entries; their conditions need not be identical. Equal values may be shown once. Inconclusive results are not listed. More than one record can exist for a structure, and the calls need not agree. Calls of active or inactive are those of the source. Unless noted, the call rests on the fitted dose curve; in most records, active means well fitted curve in the direction sought with a large enough effect in the repeat runs; inconclusive means weak or mixed curves; inactive means no such curve, though single readings can be large; an effect the other way counts as inactive or inconclusive.

Experiments:
[1] = qHTS assay to identify small molecule agonists of H2AX (AID 1224845; active means well fitted activation curve with a large enough effect in the signal ratio in the repeat runs, not every such curve was filed as active; the % refers to the signal ratio)
Method in brief: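 Wild-type CHO-K1 cells plated overnight, then exposed 3 hr at 37C to compounds at 15 concentrations (0.76% DMSO). Lysed, then HTRF anti-pH2AX(S139)-cryptate/anti-H2AX-d2 detection after 24 hr at room temperature; emissions 665 and 620 nm.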

[2] = qHTS assay to identify small molecule agonists of the hypoxia (HIF-1) signaling pathway (AID 1224846; active means well fitted activation curve with a large enough effect in the signal ratio in the repeat runs, not every such curve was filed as active; the % refers to the signal ratio)
Method in brief: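 HRE-bla ME-180 cells (beta-lactamase reporter under hypoxia response element) were plated at 2,000 cells/well in medium with 0.5% dialyzed FBS, rested 5 hrs, then given compounds in DMSO for 17 hrs at 37C, 5% CO2. Reporter induction was read with CCF4-AM FRET substrate.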

[3] = qHTS assay to identify small molecule agonists of H2AX - cell viability counter screen (AID 1224847; calls by dose curve; further: nearly all actives have a fitted effect of over 30% in size; further: potency means the concentration at half of the fitted maximal effect)
Method in brief: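 Counter-screen for viability: CellTiter-Glo ATP luminescence read after 3 h compound treatment (15-point titration, 0.76% DMSO final) of CHO-K1 cells at 37C, with 30 min room-temperature reagent incubation.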

[4] = qHTS RealTime-Glo MT Cell Viability Assay in HepG2 cells - 24 hour (AID 1224867); further: nearly all actives have a fitted effect of over 50% in size; further: potency means the concentration at half of the fitted maximal effect
Method in brief: (§1)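 Compound treatment began 5 h after plating HepG2 cells (600/well) with NanoLuc luciferase and prosubstrate. Plates stayed at 37 C for 40 h; luminescence was captured at six time points, 0 h through 40 h.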

[5] = qHTS RealTime-Glo MT Cell Viability Assay in HEK293 cells - 32 hour (AID 1224868); further: nearly all actives have a fitted effect of over 50% in size; further: potency means the concentration at half of the fitted maximal effect
Method in brief: (§2)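 Quantitative high-throughput screen of the Tox21 10K library in HEK293: cells and RealTime-Glo reagents plated together, compound added at 5 h, luminescence monitored through 40 h at 37 C.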

[6] = qHTS RealTime-Glo MT Cell Viability Assay in HepG2 cells - 40 hour (AID 1224870); further: nearly all actives have a fitted effect of over 50% in size; further: potency means the concentration at half of the fitted maximal effect
Method in brief: (§3)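 HepG2 cells mixed with RealTime-Glo MT reagents (NanoLuc plus cell-permeant prosubstrate) were seeded at 600 cells/well, incubated 5 h at 37 C/5% CO2, then pinned with compounds in DMSO; nonlytic luminescence tracked viability during 40 h treatment.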

[7] = A CellTox Green Cytotoxicity Assay to monitor cytotoxicity in HEK293 cells - 40 hour (AID 1224871); further: nearly all actives have a fitted effect of over 45% in size; further: potency means the concentration at half of the fitted maximal effect
Method in brief: (§4)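 HEK293 cells premixed with CellTox Green dye were seeded at 600 cells/well and left 5 h at 37 C/5% CO2 before pin transfer of 23 nL compound in DMSO. Fluorescence from dye bound to dead-cell DNA was read during 40 h treatment.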

[8] = qHTS RealTime-Glo MT Cell Viability Assay in HEK293 cells - 16 hour (AID 1224872); further: nearly all actives have a fitted effect of over 50% in size; further: potency means the concentration at half of the fitted maximal effect
Method in brief: as §2

[9] = qHTS RealTime-Glo MT Cell Viability Assay in HepG2 cells - 8 hour (AID 1224873); further: nearly all actives have a fitted effect of over 55% in size
Method in brief: as §3

[10] = qHTS RealTime-Glo MT Cell Viability Assay in HEK293 cells - 40 hour (AID 1224874); conditions: RealTime-Glo luminescence; max response: stronger effect = lower value; further: nearly all actives have a fitted effect of over 50% in size; further: potency means the concentration at half of the fitted maximal effect
Method in brief: (§5)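 HEK293 cells mixed with RealTime-Glo reagents (NanoLuc plus cell-permeant prosubstrate) at 600 cells/well, preincubated 5 h at 37 C/5% CO2, then given 23 nL compound in DMSO. Nonlytic luminescence from viable cells was read at 0, 8, 16, 24, 32 and 40 h.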

[11] = A CellTox Green Cytotoxicity Assay to monitor cytotoxicity in HEK293 cells - 24 hour (AID 1224875); further: nearly all actives have a fitted effect of over 45% in size
Method in brief: as §4

[12] = A CellTox Green Cytotoxicity Assay to monitor cytotoxicity in HepG2 cells - 16 hour (AID 1224876); further: nearly all actives have a fitted effect of over 45% in size; further: potency means the concentration at half of the fitted maximal effect
Method in brief: (§6)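 HepG2 cells were seeded together with the CellTox Green dye at 600 cells/well, left 5 h at 37 C/5% CO2, then given compounds in DMSO. Fluorescence from dye bound to dead-cell DNA was read repeatedly over 40 h of treatment at 37 C.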

[13] = qHTS RealTime-Glo MT Cell Viability Assay in HepG2 cells - 32 hour (AID 1224877); further: nearly all actives have a fitted effect of over 55% in size; further: potency means the concentration at half of the fitted maximal effect
Method in brief: as §1

[14] = A CellTox Green Cytotoxicity Assay to monitor cytotoxicity in HepG2 cells - 24 hour (AID 1224878); further: nearly all actives have a fitted effect of over 45% in size; further: potency means the concentration at half of the fitted maximal effect
Method in brief: as §6

[15] = A CellTox Green Cytotoxicity Assay to monitor cytotoxicity in HepG2 cells - 40 hour (AID 1224879); further: nearly all actives have a fitted effect of over 40% in size; further: potency means the concentration at half of the fitted maximal effect
Method in brief: as §6

[16] = qHTS RealTime-Glo MT Cell Viability Assay in HEK293 cells - 0 hour (AID 1224880)
Method in brief: as §5

[17] = A CellTox Green Cytotoxicity Assay to monitor cytotoxicity in HEK293 cells - 32 hour (AID 1224881); further: nearly all actives have a fitted effect of over 40% in size
Method in brief: as §4

[18] = qHTS assay to identify small molecule antagonists of the estrogen related receptor (ERR) signaling pathway from Tox21 library (AID 1224848); further: nearly all actives have a fitted effect of over 50% in size; further: potency means the concentration at half of the fitted maximal effect
Method in brief: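 Cells: ERR line, 2,000/well; 6 h preincubation 37 C/5% CO2. Cpd in DMSO via pin tool; 18 h, 37 C. ONE-Glo, 30 min RT, luminescence.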

[19] = qHTS assay to identify small molecule agonists of the estrogen related receptor (ERR) signaling pathway from Tox21 library (AID 1224849; calls by dose curve; further: nearly all actives have a fitted effect of over 15% in size); conditions: ERR reporter cell line, ONE-Glo luciferase, 18 h
Method in brief: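 ERR reporter cell line (NTP) seeded, rested 6 h at 37 C/5% CO2, then pinned with Tox21 compounds in DMSO. After 18 h at 37 C, ONE-Glo luciferase luminescence was read following 30 min at room temperature.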

[20] = A CellTox Green Cytotoxicity Assay to monitor cytotoxicity in HEK293 cells - 0 hour (AID 1224869); further: nearly all actives have a fitted effect of over 50% in size
Method in brief: as §4
On the % scale 0 is the no-effect control and ±100 the full control effect.

CS(=O)(=O)NC(=O)c1cc(Oc2ccc(C(F)(F)F)cc2Cl)ccc1[N+](=O)[O-]
inactive: Potency [1] | outcome [2] | Potency [3] | Potency [4] | Potency [5] | Potency [6] | Potency [7] | Potency [8] | Potency [9] | max response [10] 9.57% and 9.32% | Potency [11] | Potency [12] | Potency [13] | Potency [14] | Potency [15] | Potency [16] | Potency [17]

O=[N+]([O-])/N=C1\NCCN1Cc1ccc(Cl)nc1
inactive: outcome [2] | Potency [3] | Potency [18] | activity change, positive = activation ([19]; at 42.5 µM (top of the series)) 0.753% | activity change, positive = activation ([19]; at 92.4 µM (top of the series)) -0.637% | Potency [4] | Potency [5] | Potency [6] | Potency [7] | Potency [8] | Potency [9] | max response [10] 1.13% and 0.238% | Potency [11] | Potency [12] | Potency [13] | Potency [14] | Potency [15] | Potency [16] | Potency [17]

Nc1ccc([N+](=O)[O-])cc1N
inactive: outcome [2] | Potency [3] | Potency [18] | Potency [4] | Potency [5] | Potency [20] | Potency [7] | Potency [8] | Potency [9] | max response [10] 0.0622% and -18.5% | Potency [11] | Potency [12] | Potency [13] | Potency [14] | Potency [15] | Potency [16] | Potency [17]
-63% (inactive) and 34.6% (active): activity change, positive = activation ([19]; at 92.4 µM (top of the series))

CCN(CC)C(=O)C(C)Oc1cccc2ccccc12 (stereo not given)
inactive: Potency [1] | outcome [2] | Potency [4] | Potency [5] | Potency [20] | Potency [6] | Potency [7] | Potency [8] | Potency [9] | max response [10] -27.1% and -29.7% | Potency [11] | Potency [12] | Potency [13] | Potency [14] | Potency [15] | Potency [16]

CC1(C)C(C(=O)OC(C#N)c2cccc(Oc3ccccc3)c2)C1(C)C (stereo not given)
active: Potency [18] 30.9 µM | Potency [10] 22 µM
inactive: Potency [1] | outcome [2] | activity change, positive = activation ([19]; at 92.4 µM (top of the series)) -46.1% and -24.4% | Potency [4] | Potency [5] | Potency [6] | Potency [7] | Potency [8] | Potency [9] | max response [10] -25.9% | Potency [11] | Potency [12] | Potency [13] | Potency [14] | Potency [15] | Potency [16]

N#Cc1nn(-c2c(Cl)cc(C(F)(F)F)cc2Cl)c(N)c1S(=O)C(F)(F)F (stereo not given)
inactive: outcome [2] | activity change, positive = activation ([19]; at 42.5 µM (top of the series)) -52.7% | activity change, positive = activation ([19]; at 92.4 µM (top of the series)) -58.7% | Potency [4] | Potency [20] | Potency [6] | Potency [7] | Potency [9] | Potency [11] | Potency [12] | Potency [13] | Potency [14] | Potency [15] | Potency [16]
active: Potency [3] 101 µM | Potency [18] 5.48 µM and 11.9 µM | Potency [5] 22 µM | Potency [8] 22 µM and 21.3 µM | Potency [10] 24.7 µM

Oc1ccc(Cl)cc1Cl
inactive: outcome [2] | Potency [3] | Potency [18] | activity change, positive = activation ([19]; at 92.4 µM (top of the series)) -0.925% and -0.996% | Potency [4] | Potency [5] | Potency [20] | Potency [6] | Potency [7] | Potency [8] | Potency [9] | max response [10] 3.11% | Potency [11] | Potency [12] | Potency [13] | Potency [14] | Potency [15] | Potency [16] | Potency [17]

OC(c1ccc(Cl)cc1)(c1cncnc1)c1ccccc1Cl (stereo not given)
25 µM (active) and inactive: Potency [14]
active: Potency [3] 115 µM | Potency [18] 11.1 µM and 54.5 µM | Potency [4] 31.4 µM | Potency [5] 6.27 µM and 24.5 µM | Potency [8] 11.2 µM | Potency [10] 5.59 µM and 27.5 µM
17.7 µM (active) and inactive: Potency [6] | Potency [13] | Potency [15]
49.8 µM (active) and inactive: Potency [12]
19.8 µM (active) and inactive: Potency [7]
inactive: outcome [2] | activity change, positive = activation ([19]; at 92.4 µM (top of the series)) -83.4% and -41.2% | Potency [20] | Potency [16]

NN=C(N)N
inactive: Potency [1] | Potency [3] | Potency [4] | Potency [5] | Potency [20] | Potency [6] | Potency [7] | Potency [8] | Potency [9] | max response [10] -2.73% and -1.15% | Potency [11] | Potency [12] | Potency [13] | Potency [14] | Potency [15] | Potency [16] | Potency [17]

C[N+](C)(C)CC(=O)O
inactive: Potency [1] | Potency [3] | Potency [4] | Potency [5] | Potency [20] | Potency [7] | Potency [8] | Potency [9] | max response [10] 5.5% and 7.98% | Potency [11] | Potency [12] | Potency [13] | Potency [14] | Potency [15] | Potency [16] | Potency [17]
